GIRK2 activ: activators of human GIRK2 potassium channels; G protein-activated inward rectifier potassium channel 2 (Homo sapiens), P48051; HEK293-GIRK2 thallium flux, Thallos fluorescence, MPD; calls only for hits at 25 µM; 63,000 compounds, 0.05% hits; call rule not given here
Target sequence (P48051 whole entry, looked up): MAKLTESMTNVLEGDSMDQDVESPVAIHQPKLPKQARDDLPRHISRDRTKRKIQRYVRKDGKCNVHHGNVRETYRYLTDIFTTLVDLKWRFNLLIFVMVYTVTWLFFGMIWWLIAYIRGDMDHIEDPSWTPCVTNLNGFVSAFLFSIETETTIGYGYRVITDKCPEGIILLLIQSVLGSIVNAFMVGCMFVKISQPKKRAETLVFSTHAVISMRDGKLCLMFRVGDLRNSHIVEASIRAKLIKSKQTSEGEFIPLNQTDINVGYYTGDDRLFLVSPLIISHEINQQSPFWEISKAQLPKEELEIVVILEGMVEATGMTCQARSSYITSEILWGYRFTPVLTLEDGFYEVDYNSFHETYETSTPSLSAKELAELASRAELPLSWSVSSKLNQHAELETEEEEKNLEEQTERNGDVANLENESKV
Each line names hits and unclear results; the compound was inactive in the other large screens. The entries come from a sample that favours hits as a whole.

O=C(NCc1ccco1)c1ccc(NS(=O)(=O)c2cccc(C(F)(F)F)c2)cc1	none
O=C(Nc1cnc(N2CCOCC2)nc1)C1CCCC1	none
CCCc1ccc(C(=O)N2CCOC(Cc3ccccc3)C2)cc1 (configuration not stated)	none
O=C(O)C1CCCN(S(=O)(=O)c2cc(Cl)cc(Cl)c2O)C1 (configuration not stated)	none
Cc1[nH]ncc1CNC(=O)c1nnn(-c2ccccc2Cl)c1-c1ccccn1	none
Cc1ccc(NC(=O)CCC2NC(=O)c3ccccc3NC2=O)c(C)c1 (configuration not stated)	none
Cc1ccc(COc2cccc(N3CCn4c3nc3c4c(=O)n(C)c(=O)n3C)c2)cc1	none
O=C(c1nnn(-c2ccccc2Cl)c1-c1ccccn1)N1CCN(c2ncccn2)CC1	none
C=CCn1c(SCC(=O)NCCc2ccccc2)nc2scc(-c3ccco3)c2c1=O	none
COc1cccc(-n2nnc(C(=O)NCc3ccc(C(C)C)cc3)c2-c2ccncc2)c1	none
CC(NC(=O)CN(C)c1nc2c(Cl)cccc2s1)c1ccccc1 (configuration not stated)	none
Cc1cc(NC(=O)/C=C/c2ccncc2)c2cc(Br)ccc2n1	none
COc1ccccc1OCC#CCNC(=O)c1c(F)cccc1Cl	none
O=C(NCC1(CO)CC1)c1ccccc1Br	none
COc1ccc(-c2nc(SCC(=O)NCC3CCCO3)c(-c3ccc(C)cc3)[nH]2)cc1OC (configuration not stated)	none
COc1ccc(Cn2c(-n3nc(C)cc3C)nc3c2c(=O)n(CC(C)C)c(=O)n3C)cc1	none
O=C(CN1CCN(c2ccc(F)c(F)c2)C1=O)NCc1ccc2c(c1)OCO2	none
O=C(Nc1nccs1)c1nnn(-c2ccccc2)c1-c1ccccn1	none
CCOc1ccc(-c2nc(SCC(=O)NCCCOC)c(-c3ccccc3)[nH]2)cc1OC	none
CCOC(=O)NCC1(O)CCOc2ccccc21 (configuration not stated)	none
CCOC(=O)c1oc2cc(OS(C)(=O)=O)ccc2c(=O)c1-c1ccccc1OC	none
O=C(CN1CCN(Cc2nc3ccccc3[nH]2)CC1)Nc1ccc(F)cc1F	none
O=C(Nc1ccc2c(c1)OCCO2)c1nnn(-c2ccccc2Cl)c1-c1ccccn1	GIRK2 activ active
Cc1[nH]c(=O)n(C)c(=O)c1CCc1nnc(SCC(=O)N2CCc3ccccc32)o1	none
Cc1cccc2sc(N3CC(OC(=O)c4ccsc4)C3)nc12	none
COCCNC(=O)CSc1nc(-c2ccc(C)cc2)[nH]c1-c1ccccc1	none
Cn1cnnc1SCc1cc(=O)c(OCC(=O)Nc2cccc([N+](=O)[O-])c2)co1	none
Cc1nn(-c2cc(SCc3cc(=O)n4cc(Cl)ccc4n3)ncn2)c2c1CCCC2	none
COCCCNC(=O)CSc1nc(-c2cccc(F)c2)[nH]c1-c1ccccc1	GIRK2 activ active
COc1ccc(-c2coc3cc(OCc4ccc(F)cc4)ccc3c2=O)cc1OC	none
CN(C)c1cccc(C(=O)NCC2CCN(c3ccccn3)CC2)c1	none
COc1cc(/C=C2/SC(=S)N(c3ccccc3Cl)C2=O)ccc1O	GIRK2 activ active
COc1cc(/C=C2\SC(=S)N(c3ccc(O)cc3)C2=O)ccc1O	none
CCOC(=O)C1=C(C)N=c2s/c(=C/c3cn(C)nc3C)c(=O)n2C1c1ccc(OC)cc1 (configuration not stated)	none
COc1ccc(CCS(=O)(=O)NCC2(CO)CC2)cc1	none
Cc1cc(C)n(CC(=O)Nc2cccc(Cl)c2C)c(=O)c1S(=O)(=O)c1ccccc1	none
COc1ccc(C2C(=C(O)c3ccc(C)cc3)C(=O)C(=O)N2c2nccs2)cc1OC (configuration not stated)	none
O=C(CCc1cccc(Oc2ccc(F)cc2)c1)NCc1nc(-c2ccccc2)no1	none
O=C(CSc1nc(-c2ccccc2)[nH]c1-c1ccc(F)cc1)NCC1CCCO1 (configuration not stated)	GIRK2 activ active
O=C(COc1ccccc1)Nc1ccc(SCC(=O)N2CCCC2)nn1	none
Cc1ccc(Oc2ccc(NS(=O)(=O)c3ccc4c(c3)OCCO4)cc2)nn1	none
COc1cc(/C=C2\SC(=S)N(c3cccc(O)c3)C2=O)ccc1O	none
CS(=O)(=O)c1cccc2sc(N3CCN(C(=O)c4cccc(F)c4)CC3)nc12	none
COC(=O)c1ccccc1NC(=O)CSc1nc2c(-c3ccccc3)c[nH]c2c(=O)n1C(C)C	none
Cc1ccc(NC(=O)c2ccc(OC(C)C)cc2)cc1N1CCCC1=O	none
Cc1ccc2c(Nc3ccc(S(C)(=O)=O)cc3)c(C(=O)N3CCOCC3)cnc2n1	none
CCOC(=O)C1CCc2sc(NC(=O)CNC(=O)c3ccc(=O)[nH]c3)nc21 (configuration not stated)	none
CCn1cc(/C=c2/sc3n(c2=O)C(c2ccccc2)C(C(=O)Nc2ccccc2C)=C(C)N=3)c(C)n1 (configuration not stated)	none
O=c1cccnn1CCNS(=O)(=O)c1cc(C(F)(F)F)cc(C(F)(F)F)c1	none
COc1ccc2nc(N(CCCn3ccnc3)C(=O)/C=C/c3cccs3)sc2c1	none
O=C(CCc1ccccc1)N1CCc2cc(S(=O)(=O)N3CCOCC3)ccc21	none
COCCn1c(C2CC(=O)N(c3ccccc3C)C2)nc2ccccc21 (configuration not stated)	none
Cc1ccccc1-n1nnc(C(=O)N2CCN(S(C)(=O)=O)CC2)c1-c1ccncc1	none
O=C(Cc1ccc(NC(=O)CSCc2ccccc2)cc1)NCc1cccs1	none
O=C(CSc1ncccc1-c1nc2ccccc2[nH]1)NCC1CCCO1 (configuration not stated)	none
Cc1ccccc1-n1nnc(C(=O)Nc2cccc(C(C)C)c2)c1-c1ccncc1	GIRK2 activ active
CN(C)C(=O)c1ccc(NC(=O)COc2ccc3ccccc3c2)cc1	none
CCCS(=O)(=O)N1CCCc2cc(NS(=O)(=O)c3cc(Cl)ccc3OC)ccc21	none
COc1cc2nc(SCC(=O)Nc3cccc(Cl)c3)n3nc(C)nc3c2cc1OC	none
Cc1csc(NC(=O)c2nnn(-c3ccccc3Cl)c2-c2ccccn2)n1	GIRK2 activ active
O=C(Nc1ccc(F)cc1)c1nnn(-c2ccccc2Cl)c1-c1ccccn1	none
O=C1Cc2cc(NC(=O)c3ccsc3)ccc2N1	none
O=C1c2oc3ccccc3c(=O)c2C(c2ccncc2)N1Cc1ccco1 (configuration not stated)	none
CCOC(=O)C1=C(C)N=c2s/c(=C/c3c(C)nn(C)c3C)c(=O)n2C1c1ccccc1 (configuration not stated)	GIRK2 activ active
Cc1ccc(NC(=O)COc2cc(C)nc(-c3ccc(F)cc3)n2)c(C)c1	none
CCC(=O)Nc1ccc2c(c1)c(=O)n(-c1ccccc1)n2CC(=O)Nc1ccccc1	none
COc1ccc(-c2noc(C3CC(=O)N(c4cc(Cl)ccc4OC)C3)n2)cc1OC (configuration not stated)	none
COc1ccc(C(=O)Nc2ccc(N3CCCC3=O)c(C)c2)cc1OC	none
NS(=O)(=O)c1ccc(NC(=O)CSc2nc3c(c(=O)[nH]2)CCCC3)cc1	none
Cc1cc(Cl)n2ncc(-c3ccccc3Cl)c2n1	none
CCOC(=O)CCC(=O)NC1CCCC(OC(=O)Nc2ccc(F)cc2)C1 (configuration not stated)	none
COc1cccc(C2c3c(oc4cc(OC)ccc4c3=O)C(=O)N2c2nccs2)c1 (configuration not stated)	none
Cc1nnc(C2CCN(C(=O)NCCOc3ccccc3)CC2)s1	none
